Source: PubChem BioAssay (National Center for Advancing Translational Sciences (NCATS))
TRHR enhancer = TRH receptor (human) allosteric enhancement; AID 493056; actives 0.66% (n = 360,000); TRHR cells, fluo-8 calcium fluorescence, EC20 TRH enhancement; enhancement, % at 2 µM; in the data active = enhancement above about 30%; note: 0% is about no effect
Target sequence (P34981 whole entry, looked up): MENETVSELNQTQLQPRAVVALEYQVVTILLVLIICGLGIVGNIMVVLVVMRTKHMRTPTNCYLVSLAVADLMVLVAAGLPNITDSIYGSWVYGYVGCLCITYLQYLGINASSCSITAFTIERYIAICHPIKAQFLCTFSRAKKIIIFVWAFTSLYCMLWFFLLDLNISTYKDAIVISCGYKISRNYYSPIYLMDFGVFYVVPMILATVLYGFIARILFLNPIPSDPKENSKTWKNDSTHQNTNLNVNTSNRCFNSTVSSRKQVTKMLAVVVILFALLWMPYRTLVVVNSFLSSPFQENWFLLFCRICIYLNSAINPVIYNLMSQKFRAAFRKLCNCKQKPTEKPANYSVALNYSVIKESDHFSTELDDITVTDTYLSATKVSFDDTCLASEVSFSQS
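TRHR-expressing cells loaded with fluo-8 calcium dye were read kinetically (ex 480/em 530) during compound addition, then stimulated with an EC20 of TRH (10 nM final). Enhancement of the Gq-mediated intracellular calcium response was scored.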
D1 ag = agonists of human D1 dopamine receptor. P21728. HEK293 T-REx D1 cells, calcium flux, agonist mode. activation, % at 2 µM. actives 1% (n = 360,000); note: 0% is about no effect
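Agonism was scored from calcium flux recorded over 180 s (1 read/s) after pintool compound addition, following a 10-cycle baseline. Cells were inducible force-coupled HEK293 TREx D1, plated overnight at 30 C and loaded with no-wash calcium dye.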
D1 potentiator = potentiators of human D1 dopamine receptor | P21728 | HEK293 TREx D1 cells, calcium flux, dopamine EC20 potentiation | potentiation, % at 10 µM | actives 0.036% (n = 360,000) | AID 504651; in the data active = potentiation above about 30%; note: 0% is about no effect
TRHR ag = agonists of human TRH receptor; activation, % at 2 µM; TRHR cells, calcium flux fluo-8, FDSS agonist mode; actives 0.18% (n = 360,000); AID 493084; P34981; note: 0% is about no effect
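In this calcium-flux screen, cells bearing human TRHR are dye-loaded with fluo-8, baselined for 10 cycles, then exposed to library compounds; positive kinetic calcium responses during the agonist phase mark hits, with TRH as control.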
D1 antag = antagonists of human D1 dopamine receptor. P21728. HEK293 TREx D1 cells, calcium flux, dopamine EC80; hits give low values. activity change, negative = inhibition, % at 10 µM. actives 3.2% (n = 360,000). AID 504652; in the data active = activity change below about -30%; note: % is set by controls: 0 for no effect and ±100 for the full control effect
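HEK293 T-REx cells expressing inducible, force-coupled D1 receptor; no-wash Ca dye, 30–90 min RT. Cmpd → 180 s read at 1 Hz → EC80 DA → 180 s read.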
* hit, by the source's call; x = no result given; ! = not confirmed by another sample. A selection: hits, their analogues and other compounds. The true share with any hit is near 4.6%. Cut-off read from the data, not from the text of the source, unless noted: active = activation above about 30%; inactive = the rest.

SMILES	TRHR enhancer	D1 ag	D1 potentiator	TRHR ag	D1 antag
CCCCc1nc2ccccc2c(=O)n1-c1ccccc1O	1.1	2.0	2.5	-0.5	1.4
CCSc1nnc(NC(=O)c2cccn(Cc3ccccc3Cl)c2=O)s1	-0.2	0.9	-3.9	-0.1	-3.0
O=C1NC(=O)N(c2ccc3c(c2)OCO3)C(=O)/C1=C/c1ccc(N2CCCC2)o1	-7.4	33.2*	-7.0	13.0	3.7
Cc1ccccc1-n1nc(C)c2c1NC(=O)CSC2c1ccccc1C(F)(F)F (centres undefined)	-9.5	-1.3	0.3	-0.8	-8.1
COC(=O)CSC1=NN1c1cc(C)nc(N)n1	-5.0	0.1	6.2	-2.7	-32.8*
CCOc1cc2c(cc1OCC)-n1cccc1C(c1ccc(F)c(OC)c1)NC2 (centres undefined)	-10.1	65.7*	-6.2	3.9	-42.5*
Cc1ccc(-n2c(O)c(/C=C/C=Nc3ccccc3)c(=O)[nH]c2=O)cc1	-4.5	49.6*	8.0	23.7	21.6
COc1cc(/C=C/C(=O)c2c(O)n(CCc3ccccc3)c(=O)[nH]c2=O)ccc1O	6.5	42.2*	0.4	-0.1	9.5
CN1C[C@H](CO)C=C2c3cccc4[nH]cc(c34)C[C@H]21	1.7	23.1	-5.2	-0.7	-76.4*
COc1ccc(NC(=O)CN2C(=O)CN=C(c3ccccc3)c3ccccc32)c(OC)c1	-2.8	0.7	-0.6	-0.2	-15.1
CN1CCN(c2nc(N)cc(=O)[nH]2)CC1	5.7	2.0	0.9	1.6	-57.8*
CN1C(=O)/C(=C\c2ccc(N3CCCCC3)o2)C(=O)NC1=S	-9.6	32.7*	-3.6	26.2	-0.9
COc1ccc(N2C(=O)CC(=O)NC2=O)cc1	3.9	1.3	-6.2	-0.3	-78.9*
Cc1nnc(NC(=O)c2cccn(Cc3ccc(Cl)cc3)c2=O)s1	-8.5	0.7	0.8	0.2	4.7
O=c1[nH]c(=O)n(-c2ccccc2)c(O)c1/C=C/C=Nc1ccccc1	2.6	21.2	-2.9	15.5	-3.4
CCc1ccc(-n2nc(C)c3c2NC(=O)CSC3c2ccc(OC)cc2OC)cc1 (centres undefined)	-23.5	1.0	-5.3	-0.4	-0.4
O=P(Nc1ccccc1)(Oc1ccccc1)Oc1ccccc1	16.9	2.1	4.9	-0.3	1.8
C=CCn1c(O)c(/C=C/C=Nc2ccccc2)c(=O)[nH]c1=O	1.3	16.4	-3.1	9.9	-3.3
COc1ccc2c(c1)CC1(CN2C)C(=O)NC(=O)N(c2ccc(F)cc2)C1=O (centres undefined)	1.5	0.7	0.8	-0.2	-82.2*
O=P(CCl)(Nc1ccccc1)C(Cl)(Cl)Cl (centres undefined)	-4.4	-0.2	1.4	-0.1	-40.9*
O=c1c2ccccc2nc(/C=C/c2ccccc2O)n1-c1ccc(Br)cc1	-5.2	5.2	-1.9	2.7	-6.9
Fc1ccc2c(c1)nnn2C1CCN(Cc2ccccc2)CC1	0.0	0.9	-19.6	-1.0	-33.2*
Clc1ccccc1CN1CCN(c2cccc3[nH]ccc23)CC1	1.0	0.1	-2.5	0.2	-48.5*
O=C1CCCN1CC#CCN1CCCC1	2.9	3.1	2.9	1.0	18.0
COc1cc(C=C2C(=O)NC(=O)NC2=O)ccc1OS(=O)(=O)c1ccccc1[N+](=O)[O-]	13.5	5.9	x	-0.5	-0.9
SMILES	TRHR enhancer	D1 ag	D1 potentiator	TRHR ag	D1 antag
COC(=O)C1=C(c2cccc(OCc3ccccc3)c2)C[C@@H]2CC[C@H]1N2C(=O)NCc1cccc(C(F)(F)F)c1	-4.3	8.0	-6.8	0.7	x
CN1CCN(c2ccc(/C=C3\C(=O)NC(=S)N(c4cccc(Br)c4)C3=O)o2)CC1	9.2	90.4*	-6.3	24.2	4.1
O=c1c2ccccc2nc(/C=C/c2cccc3ccccc23)n1-c1ccccc1Cl	-6.1	1.4	-1.2	-0.2	-17.3
Cc1ccccc1-n1c(/C=C/c2c(C)[nH]c3ccccc23)nc2ccccc2c1=O	-0.1	9.6	-0.1	4.3	6.9
CCCCN1C(=O)NC(=O)C2(Cc3c(nc4c(C)cccn4c3=O)N3CCc4ccccc4C32)C1=O (centres undefined)	3.8	37.6*	5.2	2.9	52.5
CCN(CC)P(=O)(c1nccn1C)N(CC)CC	-3.4	3.2	-7.7	-0.1	-37.1*
CCOC(=O)c1ccc(NC(=O)c2c(O)[nH]c(=O)[nH]c2=O)cc1	12.7	240.8*	-5.0	72.8*	-7.7
Cc1ccc(Cn2cccc(C(=O)Nc3cc([N+](=O)[O-])ccc3C)c2=O)cc1	-7.8	-0.3	0.7	0.5	x
COc1cc(CN2CCN(c3cc(C)ccc3C)CC2)ccc1O	6.0	7.0	-8.2	-0.2	-88.6*
COc1ccccc1N1CCN(Cc2ccccc2Cl)CC1	0.2	2.2	-2.7	-1.0	10.6
Cc1ccc(Cn2nnnc2CN2CCC(n3nnc4cc(C(F)(F)F)ccc43)CC2)cc1	-2.5	1.4	-3.0	0.9	-39.1*
O=C(c1ccc(N2CC3CC(C2)c2cccc(=O)n2C3)c([N+](=O)[O-])c1)N1CCCCC1 (centres undefined)	-1.4	1.0	0.1	-0.7	-53.1*
C=CCN1C(=O)C2(C(C(=O)OCC)=C(N)Oc3ccccc32)c2c1c1ccccc1oc2=O (centres undefined)	0.3	2.1	-9.2	1.6	-10.0
CCN(CC(=O)Nc1ccc(NC(C)=O)cc1)C(=O)CSC(c1ccccc1)c1ccccc1	3.2	44.5*	-3.3	-0.5	-14.9
CCN(CC)C(=O)c1ccc(NC(=O)CCn2nc(-c3ccc(Cl)cc3)c3ccccc3c2=O)cc1	-2.9	0.5	-5.8	-0.7	-3.8
Cc1ccc(-n2c(O)c(C=NC3CCCCC3N)c(=O)[nH]c2=O)cc1C (centres undefined)	-6.2	2.4	-3.5	0.6	1.1
Cc1cc(N2CCCC2)ccc1C=C(C#N)C#N	26.6	32.4*	1.2	9.8	-33.0*
c1cc2n(c1)-c1c(ccc3c1OCO3)CNC2c1ccc2c(c1)OCO2 (centres undefined)	3.2	17.5	-12.7	0.9	2.8
Cc1ccc(Cn2nnnc2CN2CCC(n3nnc4cc(C)ccc43)CC2)cc1	-0.7	0.3	-4.2	-0.6	-28.0
Cc1ccc2nc(NC(=O)c3cccn(Cc4ccc(Cl)cc4)c3=O)sc2c1	21.4	0.1	1.6	0.0	30.1
Cc1c(O)ccc(C(=O)CN2CC(C)OC(C)C2)c1O (centres undefined)	-8.5	2.2	-3.9	0.3	-39.7*
O=C1NC(=O)C(CCc2ccncc2)(Cc2cccc(Cl)c2Cl)C(=O)N1c1ccc(Br)cc1 (centres undefined)	2.5	1.6	-9.2	0.0	-75.7*
Cc1cccc(CN2C(=O)CN=C(c3ccccc3)c3cc(Cl)ccc32)c1	0.3	1.9	0.1	-0.5	-4.2
